Data on 61 compounds can be found in PubChem BioAssay AID624297 (National Center for Advancing Translational Sciences (NCATS), 2012).

Screen size: about 340,000 compounds; about 6,200 (1.8%) were called active. Not shown: some 10% with an inconclusive outcome. Many of the other results were omitted from the sample, so actives are more common in it than they were. Values without a mark were called inactive. Calls follow the shape of the dose curve; as a rule, active = well fitted activation curve with a large enough effect; inconclusive = small, poorly fitted or top-dose-only effect; inactive = no such curve, though single readings can be large or run the other way.
Potency is read from the fitted curve at half-maximal effect.

The nature of this experiment: A quantitative high throughput screen for small molecules that induce DNA re-replication in SW480 colon adenocarcinoma cells. Also: nearly all actives have a fitted effect of over 55% in size. As to re-replication activation: % of control where 0% means no effect. The settings on record: Hoechst DNA content imaging, 48 h; series mostly up to 46.1 µM; re-replication activation: at the top concentration. The method, boiled down: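 Compounds, transferred as 23 nL by pin tool, were incubated with cells for 48 hr; DNA content per nucleus was then quantified by Hoechst staining and fluorescence plate imaging.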
As for `CC(NC(=O)c1ccccc1)C(=O)Nc1ccccc1` (stereo unspecified), the “re-replication activation” value is -2.85%.
Consider `COc1ccc(NS(=O)(=O)c2ccc(C(=O)Nc3c(C)n(C)n(-c4ccccc4)c3=O)cc2)cc1`, for which the Potency is 6.51 µM (active).
On to `O=C(Nc1cccc(Cl)c1N1CCOCC1)c1ccc2c(c1)OCCO2`, for which the Potency is 2.31 µM (active).
Consider `CNC(=S)NNC(=O)c1cccn(Cc2ccccc2)c1=O`, for which the “re-replication activation” value was 1.88%.
With `O=S(=O)(O)c1cc2onnc2c2ccccc12`, the “re-replication activation” value was -4.34%.
As to `COc1cc(C#Cc2ccc3cc(CCCO)oc(=O)c3c2)cc(OC)c1`, the Potency was 3.26 µM (active).
As for `O=C(CNC(=O)c1cc(S(=O)(=O)N2CCOCC2)ccc1N1CCCC1)Nc1ccc(F)c(F)c1`, the “re-replication activation” value is -6.04%.
As for `CCCN(CCC)S(=O)(=O)c1cc2c(cc1Br)CCN2C(=O)CC`, the “re-replication activation” value is -0.545%.
Turning to `CCOC(=O)c1cc2c(=O)n3ccccc3nc2n(CC(C)C)c1=NC(=O)c1c(-c2c(F)cccc2Cl)noc1C`, the Potency is 13 µM (active).
`CC1CCC(NC(=O)C2c3ccccc3C(=O)N2Cc2ccc3c(c2)OCO3)CC1` (stereo unspecified): the “re-replication activation” value is -8.21%.
Take `COC1=CC(=O)OC(C)(c2ccccc2)C1` (stereo unspecified): the “re-replication activation” value was -10.5%.
For `COc1cc(OC)c(/C=N/NC(=O)c2ccc([N+](=O)[O-])cc2)cc1Br`, the “re-replication activation” value is -8.94%.
As for `FC(F)(F)c1nnc2ccc(N3CCN(c4ccccc4)CC3)nn12`, the “re-replication activation” value is 0.3%.
The same measure, in the same setting: the result for `CC(C)(C)C1CCC(=NNC(=O)c2cc(-c3ccccc3)n[nH]2)CC1` (stereo unspecified) reads 13.8%.
For `CCCCCCCCNS(=O)(=O)CCNC1CCCCC1`, the “re-replication activation” value was -37.2%.
On to `Cc1ccnc(SCC(=O)Nc2cccc(S(=O)(=O)N3CCOCC3)c2)n1`, for which the “re-replication activation” value is -9.84%.
On to `Cc1ccc(SCc2c(C(=O)N/N=C/c3cccnc3)nnn2-c2nonc2N)cc1`, for which the “re-replication activation” value is -16.9%.
`CN1C(c2ccc(F)cc2)=CS/C1=C(/C#N)c1nnc2n1-c1ccccc1SC2`: the “re-replication activation” value is 19.8%.
As for `Cn1cc(C(=O)c2ccc(Cl)cc2Cl)cc1C(=O)NN`, the “re-replication activation” value is -5.57%.
Regarding `Cc1cc(C(=O)OCC(=O)NCc2ccco2)c(C)n1-c1ccccc1`, the Potency was 7.31 µM (active).
Turning to `CC/C(=C\c1ccc(Cl)cc1)c1ccncc1`, the “re-replication activation” value is -2.36%.
For `CC(Sc1nncn1C)C(=O)NCCC1=CCCCC1` (stereo unspecified), the “re-replication activation” value is -0.473%.
Same read-out and setting: under `O=C1C(=O)N(c2ccccc2)C(c2ccccc2)C1c1ccccc1` (stereo unspecified) stands 0.98%; under `CCN([C@H](CO)C(C)C)S(=O)(=O)c1ccccc1Br`, -15.5%.
As for `COc1ccc(N=C(C)c2sc3ccccc3c2O)cc1`, the “re-replication activation” value was -7.9%.
In the case of `C[C@H](CO)N1C[C@H](C)[C@H](CN(C)CC2CC2)Oc2ccc(NC(=O)CCN3CCOCC3)cc2C1=O`, the “re-replication activation” value was 5.51%.
Regarding `N#Cc1c(C(F)(F)F)cc(-c2cccs2)nc1N1CCCCC1`, the “re-replication activation” value is 0.724%.
Still for that read-out and setting: the result for `O=C(COC(=O)CN1C(=O)C2CCCCC2C1=O)Nc1ccc(F)c(F)c1F` (stereo unspecified) reads -20.3%; that for `CCOc1ccc(S(=O)(=O)NCCSc2ccccc2)cc1`, -0.257%.
`O=C(NCc1ccc2c(c1)OCO2)c1cc(F)c(F)cc1Cl`: the “re-replication activation” value was 0.16%.
Regarding `CN(C(=O)c1cccc(NC(=O)Cc2ccc(NC(=O)C3CCCN(C(=O)C4CC4)C3)cc2)c1)C1CC1` (stereo unspecified), the “re-replication activation” value was -35.3%.
`CC1(C(=O)N/N=C/c2cc3c(cc2Br)OCO3)CC1(Br)Br` (stereo unspecified): the “re-replication activation” value was 14.3%.
In the case of `CCN(CC)c1ccc(/C=N/Nc2nc(C)cc(C)n2)c(O)c1`, the Potency was 8.2 µM (active).
With `O=C(CN1C(=O)NC(Cc2c[nH]c3ccccc23)C1=O)Nc1ccccc1C(F)(F)F` (stereo unspecified), the “re-replication activation” value is -21.5%.
On to `COc1ccc(CCNC(=O)COC(=O)c2cc(=O)c3ccccc3o2)cc1`, for which the “re-replication activation” value was -28.9%.
On to `Cc1cc(OCCCC(=O)Nc2cc(S(=O)(=O)N3CCOCC3)ccc2N2CCOCC2)ccc1Cl`, for which the “re-replication activation” value was -0.175%.
As for `C=CCn1c(C)cc(C2=NNC(=NCC)SC2)c1C`, the “re-replication activation” value is 1.88%.
For `COc1cc(/C=N\NC(=O)c2nonc2N)c(OC)cc1Br`, the Potency was 0.291 µM (active).
Regarding `O=C(Nc1ccccc1Cl)Nc1cccc2cccnc12`, the “re-replication activation” value was -32.8%.
Same read-out and setting: under `Cc1cc(C(=O)N/N=C/c2cc([N+](=O)[O-])cc(C)c2O)n[nH]1` stands 14.2%; under `CCCCCCSc1ccc([C@@H]2[C@H]3C(=O)N(CC)C(=O)[C@H]3[C@]3(C(=O)OC)CCCCN23)cc1`, 10.7%; under `S=c1[nH]c(-c2cccs2)cn1-c1ccccc1`, -22.2%.
As to `O=C(OCC(=O)N1CCN(C(=O)c2ccco2)CC1)c1c(Cl)cccc1Cl`, the “re-replication activation” value was -3.88%.
In the case of `COc1ccccc1N(CC(=O)Nc1c(C)n(C)n(-c2ccccc2)c1=O)S(=O)(=O)c1ccccc1`, the “re-replication activation” value was -8.42%.
With `Cc1ccc(/C=N/NC(=S)Nc2cccc(S(=O)(=O)N(C)C)c2)o1`, the Potency was 23.1 µM (active).
For `Cc1cccc(NC(=O)C2CCN(S(=O)(=O)c3cccc4cccnc34)CC2)c1`, the “re-replication activation” value was 2.9%.
Still for that read-out and setting: the result for `C[C@]12CC[C@H](O)CC1=CCC1C2CC[C@@]2(C)C1CC[C@@H]2NC(=O)CCC(=O)O` (stereo partly specified) reads 1.14%; that for `CC(Oc1ccc2c(-c3ccccc3)cc(=O)oc2c1)C(=O)NC(Cc1c[nH]c2ccccc12)C(=O)O` (stereo unspecified), -6.21%.
On the same count and under the same terms, under `COC(=O)Cc1nc2c(N)nc(N)nc2[nH]c1=O` stands -4.14%.
As to `Cc1nc2ccc(NC(=O)c3cccc(S(=O)(=O)N4CCOCC4)c3)cc2s1`, the “re-replication activation” value was 3.07%.
For the compound `O=C(CN1CCN(S(=O)(=O)/C=C/c2ccccc2)CC1)NC(=O)NCc1ccco1`, the “re-replication activation” value is 2.96%.
Regarding `O=C(N/N=C/c1cccc(O)c1)c1cc2c(ccc3ccccc32)o1`, the “re-replication activation” value is 7.96%.
In the case of `CNC(=S)NNC(=O)c1oc2nc(-c3ccccc3)cc(-c3ccco3)c2c1N`, the Potency was 14.6 µM (active).
`C#CCOCCOCCOCCNc1nc(N2CCN(C(=O)[C@H](CO)n3cc([C@@H](N)C(C)C)nn3)CC2)nc(N2CCN(C(=O)[C@H](CCC(=O)O)n3cc([C@@H](N)[C@H](C)CC)nn3)CC2)n1`: the “re-replication activation” value was -0.653%.
Regarding `O=C(Nc1ccc(NC(=O)c2ccco2)c(Cl)c1)c1cccc([N+](=O)[O-])c1`, the Potency was 0.651 µM (active).
With `CCCOc1ccc(C(=O)C(CCC(CNCC)C(=O)c2ccc(OCCC)cc2)CNCC)cc1` (stereo unspecified), the Potency was 9.2 µM (active).
As to `COc1ccc(CCNC(=O)C(=O)NCC2CCCN2S(=O)(=O)c2cccs2)cc1OC` (stereo unspecified), the “re-replication activation” value is -2.6%.
As for `Cc1nc2ccc(N)nc2nc1C`, the “re-replication activation” value was -4.85%.
Consider `C/C(=N\Nc1cccc(C(=O)O)c1)c1ccc2c(c1)Nc1ccccc1S2`, for which the Potency was 8.2 µM (active).
With `COc1ccccc1CNC(=O)c1ccc(Cl)c(S(=O)(=O)N2CCCC2)c1`, the “re-replication activation” value is -7.01%.
Turning to `O=[N+]([O-])c1ccc(COc2ccccc2CN2CCOCC2)cc1`, the re-replication activation was -7.64% [at 9.22 µM].
